Source: the antibiotic and cytotoxicity screens of Wong et al. (2023)
Screen size: about 39,000 compounds; about 3,300 (8.5%) were called active. This excerpt belongs to a sample that is enriched for actives.

Each molecule was assayed on HepG2 (assay: cytotoxicity call (relative viability < 0.9)). Conditions: 10 µM.

| SMILES | cytotoxicity call |
| --- | --- |
| CC(=O)Oc1ccccc1C(=O)Nc1ncc([N+](=O)[O-])s1 | active |
| C[C@H](CO)N1C[C@H](C)[C@H](CN(C)Cc2ccc(C(F)(F)F)cc2)Oc2ccc(NC(=O)CCC(F)(F)F)cc2C1=O | inactive |
| COc1ccc(NC(=O)Nc2cccc3c2O[C@H](CN(C)S(C)(=O)=O)[C@@H](C)CN([C@H](C)CO)C3=O)cc1 | inactive |
| CN(C)CCN1CCNCC1 | inactive |
| C[C@@H]1CN([C@H](C)CO)C(=O)CCCn2cc(nn2)CO[C@H]1CN(C)S(=O)(=O)c1ccc(Oc2ccccc2)cc1 | inactive |
| C[C@@H]1CN([C@@H](C)CO)C(=O)c2cc(NS(=O)(=O)c3cn(C)cn3)ccc2O[C@@H](C)CCCCO[C@H]1CN(C)C(=O)c1ccncc1 | inactive |
| CCS(=O)(=O)Nc1ccc2c(c1)C(=O)N(C)[C@H]1CC[C@@H](CC(=O)NCCOC)O[C@H]1CO2 | inactive |
| C[C@H]1CN([C@@H](C)CO)C(=O)c2cc(NC(=O)C3CC3)ccc2O[C@H]1CN(C)C(=O)NC1CCCCC1 | inactive |
| C[C@@H]1CN([C@H](C)CO)C(=O)c2cccc(NS(=O)(=O)c3ccc(F)cc3)c2O[C@H]1CN(C)S(=O)(=O)c1ccc(F)cc1 | inactive |
| Cn1cnc(=O)c2ccccc21 | inactive |
| Cc1noc(C)c1S(=O)(=O)Nc1ccc2c(c1)C(=O)N([C@H](C)CO)C[C@H](C)[C@@H](CN(C)C(=O)Nc1cccc3ccccc13)OCCCC[C@@H](C)O2 | inactive |
| C[C@@H]1CCCCO[C@@H](CN(C)CC2CC2)[C@H](C)CN([C@H](C)CO)C(=O)c2cc(NS(C)(=O)=O)ccc2O1 | inactive |
| Cc1cc(C)c2nnc(SCC(=O)O)n2n1 | inactive |
| COc1ccc(S(=O)(=O)N(C)C[C@H]2OCCCC[C@@H](C)Oc3ccc(NC(=O)c4ccccc4)cc3C(=O)N([C@@H](C)CO)C[C@H]2C)cc1 | inactive |
| C[C@@H]1CN([C@@H](C)CO)C(=O)c2cc(C#CC3(O)CCCC3)cnc2O[C@H]1CN(C)C(=O)CN(C)C | inactive |
| Cc1noc(C)c1NC(=O)Nc1ccc2c(c1)CC(=O)N([C@@H](C)CO)C[C@H](C)[C@@H](CN(C)S(C)(=O)=O)O2 | inactive |
| C[C@@H]1CN([C@@H](C)CO)C(=O)c2cc(NS(=O)(=O)c3ccc(F)cc3)ccc2O[C@@H](C)CCCCO[C@H]1CN(C)C(=O)Nc1ccccc1 | inactive |
| C[C@@H]1CN([C@@H](C)CO)C(=O)c2cccc(NS(=O)(=O)c3ccc(Cl)cc3)c2O[C@H]1CN(C)C(=O)Nc1ccc(C(F)(F)F)cc1 | inactive |
| C[C@H]1CCCCO[C@@H](CN(C)C(=O)Nc2ccc(C(F)(F)F)cc2)[C@@H](C)CN([C@@H](C)CO)C(=O)c2cc(NC(=O)CCC(F)(F)F)ccc2O1 | inactive |
| COc1cc2c(cc1OC)-c1onc(-c3ccc(OCCO[Si](C(C)C)(C(C)C)C(C)C)cc3)c1CCCN(C[C@@H](C)OC(=O)NCCCCCC(=O)NO)CC2 | active |
| C[C@@H]1CN([C@@H](C)CO)C(=O)c2cccc(NC(=O)Nc3ccc4c(c3)OCO4)c2O[C@H]1CN(C)Cc1ccc(C(F)(F)F)cc1 | active |
| C[C@H]1CCCCO[C@H](CN(C)S(=O)(=O)c2ccc(Cl)cc2)[C@@H](C)CN([C@@H](C)CO)C(=O)c2cc(NS(=O)(=O)c3cccs3)ccc2O1 | inactive |

| SMILES | cytotoxicity call |
| --- | --- |
| N=C(C[n+]1ccccc1)NO | active |
| CCOc1ccc(CO[C@@H]2O[C@H](CO)[C@@H](O)[C@H](O)[C@H]2NC(C)=O)cc1OC | active |
| COc1ccc(CN(C)C[C@H]2Oc3ccc(NC(=O)Cn4cnnn4)cc3CC(=O)N([C@H](C)CO)C[C@H]2C)cc1 | inactive |
| COc1ccc(NC(=O)O[C@H]2[C@@H]3OC(=O)[C@H](Cc4cccc(Br)c4)C/C=C/C[C@@H](Cc4cccc(Br)c4)C(=O)O[C@H]3[C@@H](OC)O[C@@H]2CO)cc1 | inactive |
| Cc1ccc(S(=O)(=O)N(C)C[C@H]2Oc3c(NS(C)(=O)=O)cccc3C(=O)N([C@H](C)CO)C[C@@H]2C)cc1 | inactive |
| C[C@@H]1CN([C@H](C)CO)C(=O)c2cccc(NS(=O)(=O)c3cn(C)cn3)c2O[C@@H]1CN(C)S(=O)(=O)c1ccc(F)cc1 | inactive |
| C[C@H]1CN([C@@H](C)CO)C(=O)c2cc(NS(=O)(=O)c3ccc(F)cc3)ccc2O[C@@H]1CN(C)C(=O)Nc1ccc(C(F)(F)F)cc1 | inactive |
| C[C@H](CO)N1C[C@H](C)[C@H](CN(C)C(=O)C2CCCCC2)OCCCC[C@H](C)Oc2ccc(NC(=O)CCC(F)(F)F)cc2C1=O | inactive |
| COc1ccc(CNC(=O)N(C)C[C@H]2OCc3ccccc3-c3c(n(C)c4ccccc34)C(=O)N([C@H](C)CO)C[C@@H]2C)cc1 | inactive |
| COCC#Cc1cnc2c(c1)C(=O)N([C@@H](C)CO)C[C@H](C)[C@H](CN(C)S(=O)(=O)c1cn(C)cn1)O2 | inactive |
| C[C@@H]1CN([C@@H](C)CO)C(=O)c2cc(NS(=O)(=O)c3ccc(F)cc3)ccc2O[C@@H]1CN(C)Cc1ccc(-c2ccccc2)cc1 | active |
| OC[C@@H]1CCCN1 | inactive |
| C[C@@H]1CCCCO[C@@H](CN(C)C(=O)Nc2ccc(C(F)(F)F)cc2)[C@H](C)CN([C@H](C)CO)C(=O)c2cc(NC(=O)Nc3ccc(F)cc3)ccc2O1 | active |
| CNC(=O)C[C@H]1CC[C@@H]2[C@H](COC[C@@H](O)CN2C(=O)c2ccc3c(c2)OCO3)O1 | active |
| COc1ccc(CNC(=O)C[C@H]2C[C@@H]3c4cc(NC(=O)NC5CCCC5)ccc4O[C@@H]3[C@@H](CO)O2)cc1 | inactive |
| CCS(=O)(=O)N1C[C@]2(CN(C2)C(=O)c2ccc3c(c2)OCO3)c2c(n(c3cc(ccc23)OC)C)[C@H]1CO | inactive |
| C[C@H](CO)N1C[C@H](C)[C@H](CN(C)S(=O)(=O)c2cn(C)cn2)Oc2ncc(-c3cccc(C(F)(F)F)c3)cc2C1=O | active |
| CC(C=CC1(O)C(C)=CC(=O)CC1(C)C)=CC(=O)O (mixture of isomers) [ABSCISIC ACID (cis,trans; +/-) ] | inactive |
| C[C@@H]1CCCCO[C@@H](CN(C)C(=O)Nc2ccc(C(F)(F)F)cc2)[C@H](C)CN([C@H](C)CO)C(=O)c2cc(NS(=O)(=O)c3cccs3)ccc2O1 | active |
| Cc1noc(C)c1NC(=O)Nc1cccc2c1O[C@H](CN(C)S(C)(=O)=O)[C@H](C)CN([C@@H](C)CO)C2=O | inactive |
| C[C@H](CO)N1C[C@H](C)[C@@H](CN(C)Cc2ccccc2)Oc2ccc(NC(=O)Cn3cnnn3)cc2C1=O | inactive |
